Data as given in the supplement of paper PMC6555819.

What was measured:
Assay in all cases: PBM binding z-score (relative to random genomic background probes); higher = stronger binding; sequences stand for … in GC…GCGATTGACAGCGTAGAATGAAGG
[1] = tested on: RARb homodimer (NR concentration 270 nM)
Summary of the method: (§1)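 Ligand-free nuclear receptor dimers were applied to custom Agilent 4×180K protein-binding microarrays whose double-stranded probes carried direct-repeat seeds, single-nucleotide variants, half-site ablations and random human genomic background sequences in 34-nt variable regions. Incubation lasted 1 h. Binding z-scores were computed against the random background probes from regression-normalized fluorescence.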

[2] = tested on: RARg:RXRa (NR concentration 270 nM, RXRa partner concentration 90 nM)
Summary of the method: as §1

[3] = tested on: RARg homodimer (NR concentration 270 nM)
Summary of the method: as §1

[4] = tested on: RXRa DBDmut IVT, anti-RXR (DBD mutation: RXRa K156A/R161A, NR concentration 90 nM)
Summary of the method: as §1

[5] = tested on: RXRa homodimer (NR concentration 180 nM)
Summary of the method: as §1

[6] = tested on: THRa:RXRa (NR concentration 90 nM, RXRa partner concentration 90 nM)
Summary of the method: as §1

[7] = tested on: THRa homodimer (NR concentration 90 nM)
Summary of the method: as §1

[8] = tested on: VDR:RXRa (NR concentration 270 nM, RXRa partner concentration 90 nM)
Summary of the method: as §1

[9] = tested on: VDR homodimer (NR concentration 270 nM)
Summary of the method: as §1

| Sequence | PBM binding z-score [1] | PBM binding z-score [2] | PBM binding z-score [3] | PBM binding z-score [4] | PBM binding z-score [5] | PBM binding z-score [6] | PBM binding z-score [7] | PBM binding z-score [8] | PBM binding z-score [9] |
| --- | --- | --- | --- | --- | --- | --- | --- | --- | --- |
| CGAACTAGGGCAAAGGACAGTGAAAGGCGACGTA | 1.44 | 1.1 | 1.87 | 0.227 | -0.0436 | 0.0548 | -0.953 | -0.612 | -0.515 |
| CGAACTAGGTCACCAGGATAGTGAAGAGGTTGGA | 3.4 | 4.23 | 5.43 | 1.26 | 3.14 | 3.3 | 1.45 | 1.93 | 0.463 |
| CGTCCAAGGTCAAAGGTCAGCGAAGAGATGACGG | 5.39 | 8.99 | 8.41 | 3.72 | 10.4 | 5.06 | 2.63 | 6.91 | 3.77 |
| ATATGTAGGTTACATCCGGGTCTTTCAGGCTATG | 1.01 | 1.09 | 1.02 | 0.936 | 0.924 | 1.62 | 0.947 | 1.06 | 0.214 |
| CGAACTAGGTCAACAGGACAGTGAAGAGGTTGGA | 3.39 | 4.36 | 5.29 | 1.54 | 3.09 | 2.81 | 0.737 | 1.53 | 0.504 |
| TTACCAAGGTGAAAGGTCGTTGAAGCACGCCTTG | 2.64 | 4.3 | 2 | 0.879 | 5.84 | 3.57 | 0.624 | 3.42 | 1.29 |
| CGAACTAGGTCACCAGCACAGTGAAGAGGTTGGA | 3.37 | 4.43 | 5.44 | 1.35 | 3.29 | 3.1 | 1.29 | 1.89 | 0.496 |
| CCTTACGGGTCACGGTTATAGCACGGGTGGTACG | 3.58 | 5.47 | 5.06 | 0.501 | 6.44 | 3.28 | 0.418 | 3.87 | 1.26 |
| CGAACTAGGTCAGAGGACAGTGAAAGGCGACGTA | 2.41 | 2.82 | 3.91 | 0.547 | 1.54 | 1.76 | 0.433 | 0.161 | -7.91e-05 |
| ATATGTAGGTTAGCTGGGGTCATTCCGACTAGGC | 3.77 | 4.05 | 2.78 | 1.93 | 5.24 | 4.98 | 3.21 | 6.1 | 5.2 |
| AATACAGGGTCACTGGGCCAGAGTAGGTACGAAT | 3.72 | 5.73 | 5.37 | 2.35 | 6.2 | 3.59 | 1.3 | 4.65 | 2.73 |
| ATTTGTAGGTTAGGGTCATTCAGAAAGTAGGGAA | 3.88 | 4.4 | 3.72 | 2.82 | 5.6 | 4.17 | 3.71 | 4.81 | 4.56 |
| GGAACGGGGGCATTCGAGTTGATAGCATGGCGAT | 1.62 | 2.68 | 2.39 | 3.78 | 2.47 | 4.15 | 1.09 | 5.52 | 4.57 |
